How the values were obtained:
[1] = system: Madurella mycetomatis MM55; test: percent growth relative to solvent control; higher = less inhibition, active = 20 or less; conditions: 100 µM; 7 days
[2] = system: Madurella mycetomatis MM55; conditions: 7 days
[3] = system: Madurella mycetomatis MM55; test: IC90; higher = less potent; conditions: 7 days

Row | Compound | percent growth [1] | IC50 [2] [µM] | IC90 [3] [µM]
1 | COc1cc(OC)cc(C(=O)NCC2Cc3cc(Cl)cc(-c4ccncc4)c3O2)c1 (stereo not drawn) | 55.9% (inactive) | – | –
2 | CC(C(=O)N1CCCC1)N1CCN(S(=O)(=O)c2ccc(C(C)(C)C)cc2)CC1 (stereo not drawn) | 89.9% (inactive) | – | –
3 | O=C(Nc1ccccc1-c1nc2c(C(=O)O)cccc2o1)c1ccccc1 | 94% (inactive) | – | –
4 | CC[C@H](CO)NCCN[C@H](CC)CO | 139% (inactive) | – | –
5 | CC(Oc1cccc(Cl)c1)C(=O)Nc1ccc2oc(-c3ccncc3)nc2c1 (stereo not drawn) | 51.2% (inactive) | – | –
6 | Cc1cc(OCC(=O)NCc2ccccc2)c2cc(Br)ccc2n1 | 15.1% (active) | 67.9 | 100
7 | O=C(Nc1c(O)cccc1-c1nc2c(C(=O)O)cccc2o1)c1cc(-c2ccccc2)on1 | 113% (inactive) | – | –
8 | COC(=O)Nc1nc2cc(C(=O)c3ccccc3)ccc2[nH]1 | 111% (inactive) | – | –
9 | COc1cccc(-n2nnnc2S(=O)(=O)Cc2ccccc2)c1 | 1.14% (active) | 45.7 | 90
10 | O=C(Nc1nnc(-c2ccc(Cl)s2)o1)c1ccc(Cl)s1 | 3.26% (active) | 54.3 | 93.7
11 | CNC(=O)c1nn(C)c2c1C(C)(C)Cc1cnc(Nc3ccc(N4CCN(C)CC4)cc3)nc1-2 | 0.489% (active) | 10.7 | 21.5
12 | N=C(N)Nc1ccc(-c2ccc(-c3ccc(NC(=N)N)cc3Cl)o2)c(Cl)c1 | -6.7% (active) | 11.4 | 17.8
13 | CC(=O)Nc1ccc(-c2noc(CC3CCCN(Cc4cccc(F)c4C)C3)n2)cc1 (stereo not drawn) | 1.89% (active) | 66.2 | 94.5
14 | COc1cncc(-c2cncc(N3CCN(c4ccncc4)CC3)n2)c1 | -0.286% (active) | 28.2 | 52.1
